Bioassay records (PubChem BioAssay)
HP1b chromo inh: blocks HP1-beta chromodomain binding to methylated histone tails. P83916. actives 0.56% (n = 390,000). AlphaScreen HP1-beta / biotin-H3K9me3 peptide binding. AID 540317. Potency, µM (titrated, usually from 114 µM), inactives show at the top dose activity change, negative = inhibition, usual class: inhibitors; note: nearly all actives have a fitted effect of over 70% in size
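HP1-beta protein (50 nM final) preincubated 30 min at room temperature with biotinylated H3(1-18)K9me3 peptide (50 nM) in PBS pH 7.4, 0.01% Tween-20, then compound added for 30 min. AlphaScreen streptavidin donor/nickel chelate acceptor beads (10 ug/mL final), 30 min dark, luminescence read.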
L3MBTL1 block: L3MBTL1 (human) inhibition. AlphaScreen L3MBTL1–H3K9me1 peptide binding. Potency, µM (series often up to 57.1 µM), inactives show at the highest dose activity, negative = inhibition, usual class: inhibitors. actives 0.66% (n = 230,000). AID 485360; note: % is set by controls: 0 for no effect and ±100 for the full control effect; nearly all actives have a fitted effect of over 60% in size
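AlphaScreen assay: L3MBTL1 (50 nM final) was preincubated 30 min at room temperature with biotinylated H3(1-15)K9me1 peptide (75 nM final), then 30 min with library compounds; streptavidin donor and nickel chelate acceptor beads (10 ug/mL final) added, 30 min dark.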
JMJD2A Tudor: inhibitors of human JMJD2A Tudor domain; O75164; AlphaScreen JMJD2A-Tudor / H3K4me3 peptide binding; Potency, µM (highest dose often 114 µM), without a hit: top-dose activity change, negative = inhibition, actives largely listed as inhibitors; actives 4.4% (n = 390,000); AID 504339; note: % is set by controls: 0 for no effect and ±100 for the full control effect; nearly all actives have a fitted effect of over 50% in size
BAZ2B block: inhibitors of human BAZ2B bromodomain | Q9UIF8 | AlphaScreen BAZ2B-H3K14Ac peptide displacement | Potency, µM (top dose mostly 114 µM), without a hit: at the highest dose activity change, negative = inhibition, actives largely listed as inhibitors | actives 4.4% (n = 360,000) | AID 504333; note: % is set by controls: 0 for no effect and ±100 for the full control effect; nearly all actives have a fitted effect of over 60% in size
Target sequence (Q9UIF8 whole entry, looked up): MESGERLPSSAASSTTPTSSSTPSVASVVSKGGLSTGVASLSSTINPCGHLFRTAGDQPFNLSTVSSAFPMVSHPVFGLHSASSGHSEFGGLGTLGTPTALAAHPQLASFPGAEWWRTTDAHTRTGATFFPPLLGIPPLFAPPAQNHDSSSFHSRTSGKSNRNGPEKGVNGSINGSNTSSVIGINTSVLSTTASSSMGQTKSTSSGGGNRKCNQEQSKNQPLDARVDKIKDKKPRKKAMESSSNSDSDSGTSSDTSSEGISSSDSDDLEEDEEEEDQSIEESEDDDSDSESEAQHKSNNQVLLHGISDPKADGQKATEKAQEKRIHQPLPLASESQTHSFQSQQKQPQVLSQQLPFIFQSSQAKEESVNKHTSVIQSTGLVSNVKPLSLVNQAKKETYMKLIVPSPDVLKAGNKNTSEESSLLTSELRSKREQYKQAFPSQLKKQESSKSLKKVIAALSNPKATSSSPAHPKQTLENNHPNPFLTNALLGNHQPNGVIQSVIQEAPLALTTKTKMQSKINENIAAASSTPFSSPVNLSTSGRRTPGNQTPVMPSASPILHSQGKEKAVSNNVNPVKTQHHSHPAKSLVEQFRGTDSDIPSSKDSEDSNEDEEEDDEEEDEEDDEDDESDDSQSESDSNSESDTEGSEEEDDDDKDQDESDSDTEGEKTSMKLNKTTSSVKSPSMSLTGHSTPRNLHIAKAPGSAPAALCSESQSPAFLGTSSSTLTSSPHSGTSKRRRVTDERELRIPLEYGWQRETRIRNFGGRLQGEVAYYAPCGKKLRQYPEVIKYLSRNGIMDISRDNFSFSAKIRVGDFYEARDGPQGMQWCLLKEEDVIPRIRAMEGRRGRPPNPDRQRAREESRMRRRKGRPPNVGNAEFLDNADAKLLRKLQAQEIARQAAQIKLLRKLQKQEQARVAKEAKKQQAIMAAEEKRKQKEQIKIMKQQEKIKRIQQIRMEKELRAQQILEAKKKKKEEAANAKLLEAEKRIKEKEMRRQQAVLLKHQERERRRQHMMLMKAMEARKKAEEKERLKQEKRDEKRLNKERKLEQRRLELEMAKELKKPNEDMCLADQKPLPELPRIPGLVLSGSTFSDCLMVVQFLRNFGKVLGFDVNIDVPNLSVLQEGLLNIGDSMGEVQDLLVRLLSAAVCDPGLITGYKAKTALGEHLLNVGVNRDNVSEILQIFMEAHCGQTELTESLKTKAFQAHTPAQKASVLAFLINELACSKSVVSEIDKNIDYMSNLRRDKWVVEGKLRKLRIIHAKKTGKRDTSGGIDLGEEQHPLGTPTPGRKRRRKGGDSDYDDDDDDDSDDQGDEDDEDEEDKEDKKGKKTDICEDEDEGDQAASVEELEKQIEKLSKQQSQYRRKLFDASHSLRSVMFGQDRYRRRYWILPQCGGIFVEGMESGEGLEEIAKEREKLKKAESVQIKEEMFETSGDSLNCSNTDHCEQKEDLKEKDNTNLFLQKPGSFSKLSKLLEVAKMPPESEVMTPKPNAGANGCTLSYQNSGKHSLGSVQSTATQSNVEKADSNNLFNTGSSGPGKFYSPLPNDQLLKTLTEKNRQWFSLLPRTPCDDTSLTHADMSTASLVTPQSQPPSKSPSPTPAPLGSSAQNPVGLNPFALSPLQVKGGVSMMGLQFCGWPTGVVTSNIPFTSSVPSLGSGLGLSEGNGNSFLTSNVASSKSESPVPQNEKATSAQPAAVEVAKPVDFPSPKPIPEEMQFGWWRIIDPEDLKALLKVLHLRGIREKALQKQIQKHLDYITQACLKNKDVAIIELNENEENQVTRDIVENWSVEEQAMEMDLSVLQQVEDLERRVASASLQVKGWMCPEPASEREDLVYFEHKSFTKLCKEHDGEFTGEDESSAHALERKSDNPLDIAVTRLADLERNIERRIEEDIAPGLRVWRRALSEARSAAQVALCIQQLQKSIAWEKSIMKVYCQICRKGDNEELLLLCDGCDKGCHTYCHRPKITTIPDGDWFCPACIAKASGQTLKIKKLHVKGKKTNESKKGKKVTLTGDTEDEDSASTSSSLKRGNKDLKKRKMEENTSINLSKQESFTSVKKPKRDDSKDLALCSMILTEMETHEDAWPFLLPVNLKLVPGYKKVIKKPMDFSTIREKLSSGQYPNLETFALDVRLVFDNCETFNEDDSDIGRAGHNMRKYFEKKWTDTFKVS
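BAZ2B (50 nM) with biotin-H3(5-23)K14Ac peptide (50 nM) in PBS pH 7.4, 0.01% Tween-20, preformed 30 min, then compound 30 min at room temperature; top concentration 110uM. AlphaScreen streptavidin donor/nickel chelate acceptor beads (10 ug/mL final), 20 min dark, signal read.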
G9a block: blocks human histone lysine methyltransferase G9a; Potency, µM (top dose mostly 102 µM), without a hit: top-dose activity, negative = inhibition, hits mostly inhibitors; G9a H3K9 monomethylation, AlphaScreen, 2 h; Q96KQ7; actives 8.8% (n = 350,000); AID 504332; note: % is set by controls: 0 for no effect and ±100 for the full control effect; nearly all actives have a fitted effect of over 75% in size
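Enzyme 20 nM + cpd, 15 min RT; add b-H3K9 pep 500 nM / SAM 20 uM; 2 h RT; anti-H3K9me1 Ab 0.5 ug/mL + SA donor / anti-rabbit acceptor beads 20 ug/mL each, 10 min; AlphaScreen read.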
Sfp inh: blocks B. subtilis Sfp PPTase activity | Q9F4F7 | Biochemical Sfp PPTase activity, qHTS | Potency, µM, without a hit: largest response in the series, negative = inhibition, hits mostly inhibitors | actives 3.5% (n = 310,000);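 note: the enzyme is Sfp with the accession as filed and its product quenches rhodamine fluorescence; 0% = enzyme reaction without inhibitor and -100% = no enzyme wells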
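After 15 min at room temperature with compound, 15 nM Sfp received 5 uM rhodamine-CoA plus 12.5 uM BHQ-2-ybbR (50 mM Hepes pH 7.6, 10 mM MgCl2). Rate came from the fluorescence difference over 30 min, ex 525/em 598 nm.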
Active calls of the source: *; ? = inconclusive; nt = not tested or not shown; [ ] = remark or other dose. Shown are actives, neighbours in structure and some others; about 12% of the full set was active somewhere. Calls come from the whole dose curve; as a rule, active = well fitted curve in the direction sought with a large enough effect; inconclusive = small, poorly fitted or top-dose-only effect, or another doubt; inactive = no such curve, though single readings can be large; an effect the other way counts as inactive or inconclusive. Potency is the fitted concentration of half-maximal effect.

SMILES	HP1b chromo inh	L3MBTL1 block	JMJD2A Tudor	BAZ2B block	G9a block	Sfp inh
COc1ccc(C(=O)N(Cc2ccccc2)Cc2ccc(OC)c(COc3ccc(NC(C)=O)cc3)c2)cc1	0%	nt	?	nt	nt	nt
O=C(COc1ccccc1[N+](=O)[O-])N(Cc1ccccc1)c1ccccn1	32%	-1%	-10%	-15%	1%	7%
O=C1c2ccccc2C(=O)C1(c1ccccc1)N1CCN(c2cccc(Cl)c2)CC1	-18%	nt	?	?	6.3µM*	nt
O=C(Cc1ccccc1)NNc1ccc2ccccc2c1	19%	-9%	-16%	-29%	?	17%
Cc1onc(-c2ccccc2)c1C(=O)N1CCN(C/C=C/c2ccccc2)CC1	20%	nt	-27%	-2%	?	-17%
CCC(=NNC(=O)c1ccc2c(c1)nc(C)n2CC)c1cc(F)ccc1O	17%	14%	-27%	nt	nt	nt
C/C=C/c1cc(CN2CCN(c3ccc(OC)cc3)CC2)c(O)c(OC)c1	45µM*	-28%	45µM*	28µM*	35µM*	1%
O=C(CC1OC(=O)c2ccccc21)Nc1cc(Cl)ccc1N1CCCC1 (stereo unspecified)	-4%	4%	-14%	9%	56µM*	nt
Cc1sccc1C1C(C#N)=C(N)SC(N)=C1C#N	nt	-2%	nt	-35%	1.1µM*	18µM*
Cc1cc(Sc2ncnc(N)c2[N+](=O)[O-])ncn1	26%	8%	-8%[57.1 µM]	-29%	-3%[12.7 µM]	50µM*
CCN(CC)CCNC(=O)CCCCn1c(=S)[nH]c2c([nH]c3ccc(OC)cc32)c1=O	?	-1%	4µM*	?	13µM*	?
CC(C)c1cc(C(=O)Nc2sc3c(c2C#N)CCC3)no1	12%	5%	-1%	-3%	?	?
CSCCC(NC(=O)c1cc([N+](=O)[O-])ccc1Cl)C(=O)O (stereo unspecified)	47%	5%	-8%[57.1 µM]	13%	79µM*	-3%
CCCOc1ccc(C2C(=O)N(C3CCCCCC3)CC(=O)N2C(C)C)cc1OC (stereo unspecified)	41%	nt	-21%	-6%	7%[59 µM]	nt
COc1cc(/C=N/NC2=NCCCCC2)ccc1O	38%	-1%	-4%	-4%	56µM*	12%
CC(=O)OCC1OC(OC(C)=O)C(NC(=O)c2cccnc2)C(OC(C)=O)C1OC(C)=O (stereo unspecified)	-4%	3%	-7%	5%	17%[59 µM]	1%
CC(C)C1C(c2ccccc2)NC(c2ccccc2)CC1(O)c1ccc(F)cc1 (stereo unspecified)	37%	3%	-21%	-16%	nt	56µM*
CCOC(=O)N1CCN(C2CC(=O)N(c3ccc(Cl)c(Cl)c3)C2=O)CC1 (stereo unspecified)	46%	-11%	-2%	-2%	?	-3%
O=C1c2ccccc2C(=O)C1(c1ccccc1)N1CCN(c2cccc(C(F)(F)F)c2)CC1	-12%	nt	?	?	10µM*	nt
CCc1nnc(NS(=O)(=O)c2ccc(NCc3ccccc3O)cc2)s1	-3%	nt	-20%	1%	?	3%
COc1cccc(Cn2c(=O)c(-c3cn(C)c4ccccc34)nc3cncnc32)c1	nt	nt	nt	nt	13%[0.501 µM]	4%
C=CCNC(=O)/C(C#N)=C\c1cc(Cl)c(O)c(OCC)c1	9%	-6%	-11%	-15%	11µM*	1%
N#Cc1cccc(NC(=O)N2CC[C@@]3(CCCN(S(=O)(=O)c4ccccc4)C3)C2)c1	nt	nt	nt	nt	34%[12.7 µM]	3%
O=C(NCc1ccc(F)cc1)C1CCCN(C(=O)NCc2ccccc2)C1 (stereo unspecified)	4%	nt	-12%	7%	-11%	12%
Cc1cc(C(=O)CSc2nc(N)cc(N)n2)c(C)n1C1CC1	-21%	nt	?	-25%	?	-25%
SMILES	HP1b chromo inh	L3MBTL1 block	JMJD2A Tudor	BAZ2B block	G9a block	Sfp inh
CCCN1CCN(C(=S)Nc2ccccc2C(F)(F)F)CC1	24%	2%	-5%	-3%	40µM*	-14%
COCCCNC(=O)CSc1nc2cc3c(cc2c(=O)n1CCCCCC(=O)NCCc1ccc(OC)c(OC)c1)OCO3	18%	nt	-8%	0%	4%[59 µM]	nt
Cc1ccc(C(=O)OCC(=O)N(Cc2ccccc2)C(C)C)cc1C	73%	8%	33%	nt	nt	nt
C=CCn1c(SCc2csc(-c3ccc(C)cc3)n2)nnc1-c1ccccc1OC	11%	-2%	?	2%	32µM*	?
OC(COc1ccc(Cl)cc1)CN1CCN(c2ccccc2)CC1 (stereo unspecified)	14%	nt	-20%	-39%	9%[2.33 µM]	-8%
COc1cccc(NC(=O)C(NCC2CCCCC2)c2ccccc2)c1 (stereo unspecified)	?	nt	1µM*	?	3.2µM*	50µM*
COC(=O)c1cc(NC(=O)c2cccs2)ccc1N1CCOCC1	-2%	16%	50µM*	-3%	?	-14%
C[C@@H]1C=C[C@](Cc2ccccc2)(C(=O)NCCN2CCOCC2)N1C(=O)c1ccccc1	nt	nt	nt	nt	nt	10%
CSCCOC(=O)C1=C(C)NC(=O)NC1c1ccc2c(c1)OCO2 (stereo unspecified)	19%	-6%	-10%	-10%	nt	11%
CCN1/C(=C/c2sc(-c3ccccc3C)c[n+]2C)Sc2ccccc21	-12%	nt	?	-22%	11µM*	1%
Cc1cccc(-n2c(=O)c3c4c(sc3n3c(=S)[nH]nc23)CCC4)c1	28%	nt	18µM*	-30%	?	?
Cc1ccccc1NC(=O)CSc1nc(-c2ccccc2)cn1-c1ccccc1F	-17%	nt	?	?	11µM*	nt
CCCSC1=C(C#N)C(c2cccs2)C(C(=O)Nc2ccccc2)=C(C)N1 (stereo unspecified)	82%	-6%	-8%	-2%	?	-3%
CC(=O)N1c2ccc(S(=O)(=O)Nc3ccc(C)c(C)c3)cc2CC1C (stereo unspecified)	nt	nt	-28%	nt	nt	nt
O=C(CSc1nc2sc3c(c2c(=O)n1-c1ccccc1)CCCC3)N/N=C/c1ccc(C(=O)O)cc1	79µM*	nt	79µM*	-31%[57.1 µM]	-11%	-1%
